The nature of assay [1]: ATG_GLI_CIS: Attagene CIS-FACTORIAL HepG2 Assay for human Zinc Finger Protein GLI1 (AID 2282945). Conditions: HepG2, Attagene cis-factorial reporter mRNA, GLI element; actives raise or lower the signal. The essentials: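 Bidirectional curve fits relative to DMSO, using reporter mRNA levels from RT-PCR plus capillary electrophoresis. Cells were HepG2 transiently carrying cis-regulated reporter constructs, harvested 24 h after dosing.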

Assay [2] deals with Bile acid receptor (Homo sapiens) (UniProt Q96RI1). Put plainly: ATG_IR1_CIS: Attagene CIS-FACTORIAL HepG2 Assay for human Nuclear Receptor Subfamily 1 Group H Member 4 (NR1H4), IR1 submotif (AID 2282946). Conditions: IR1 reporter transcription, actives raise or lower the signal. An outline of the steps: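 HepG2 cells transiently transfected with multiplexed cis-element reporter units read endogenous transcription factor activity. After 24 h compound exposure, reporter mRNA was quantified by RT-PCR, fluorescent labelling, HpaI digestion and capillary electrophoresis; bidirectional fitting versus DMSO baseline.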

A short description of assay [3]: ATG_M_32_CIS: Attagene CIS-FACTORIAL HepG2 Assay for M32 Transcription Factor (Internal Marker) (AID 2282949).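 Note: background control marker of the multiplexed CIS panel rather than a real target.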 Conditions: HepG2 Attagene cis-factorial M32 reporter, mRNA; actives raise or lower the signal. An outline of the steps:
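Transient MRTU transfection of HepG2; 24 h compound treatment; TriZol RNA, oligo(dT) RT, reporter PCR, 6-FAM primer extension, HpaI cut, CE. Gain/loss of signal vs DMSO.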

The nature of assay [4]: ATG_M_06_CIS: Attagene CIS-FACTORIAL HepG2 Assay for M06 Transcription Factor (Internal Marker) (AID 2282950). The conditions noted are these: HepG2 Attagene CIS-FACTORIAL M06 internal marker reporter; actives raise or lower the signal. An outline of the steps:
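Cells (HepG2, transiently carrying cis-driven reporter units) receive chemical for 24 h before RNA isolation. Reporter cDNA is PCR-amplified, FAM-labelled by primer extension, HpaI-digested and sized on a capillary analyser.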

In assay [5] the target is Hypoxia-inducible factor 1-alpha (Homo sapiens) (UniProt Q16665). Put plainly: ATG_HIF1a_CIS: Attagene CIS-FACTORIAL HepG2 Assay for human Hypoxia Inducible Factor 1 (HIF1A) (AID 2282951). Conditions: HepG2 Attagene cis-factorial HIF1a reporter transcription; actives raise or lower the signal. An outline of the steps:
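HepG2 cells transiently transfected with multiplexed cis-promoter reporter units; reporter mRNA read 24 h after dosing by RT-PCR, 6-FAM primer-extension labelling, HpaI digestion and capillary electrophoresis. Bidirectional fit versus DMSO baseline.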

Assay [6] has as its target Hepatocyte nuclear factor 6 (Homo sapiens) (UniProt Q9UBC0). Put plainly: ATG_HNF6_CIS: Attagene CIS-FACTORIAL HepG2 Assay for human Hepatocyte Nuclear Factor 6 (HNF6) (AID 2282952). The conditions noted are these: HepG2 Attagene cis-factorial HNF6 reporter transcription; actives raise or lower the signal. The essentials: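 Readout: fluorescent reporter-transcript fragments resolved by capillary electrophoresis after RT-PCR, reflecting endogenous factor activity in transfected HepG2. Exposure 24 h. Gain or loss of signal fitted bidirectionally against DMSO.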

The target of assay [7] is Heat shock factor protein 1 (Homo sapiens) (UniProt Q00613). Put plainly: ATG_HSE_CIS: Attagene CIS-FACTORIAL HepG2 Assay for human Heat Shock Transcription Factor 1 (HSE) (AID 2282953). Conditions: HepG2 HSE cis-reporter, Attagene RNA transcription; actives raise or lower the signal. The essentials: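 Liver-derived HepG2 cells carry transiently introduced multiple reporter units governed by cis promoters. Reporter RNA measured 24 h post-dose through reverse transcription, PCR amplification, fluorescent labelling and capillary electrophoresis, normalised to DMSO.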

Assay [8] is described as follows: ATG_MRE_CIS: Attagene CIS-FACTORIAL HepG2 Assay for human Metal Responsive Element (MRE) (AID 2282954). The conditions noted are these: HepG2 MRE cis-reporter transcription, Attagene multiplex; actives raise or lower the signal. The essentials:
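Multiplexed cis-reporter assay in human HepG2 liver cells, 24 h incubation with test chemical. Reporter transcripts measured by RT-PCR and capillary electrophoresis; values from bidirectional curve fitting versus DMSO.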

Assay [9] can be described thus: ATG_PBREM_CIS: Attagene CIS-FACTORIAL HepG2 Assay for human Phenobarbital-responsive Enhancer Module (PBREM) (AID 2282955). Conditions: HepG2 PBREM cis-reporter, Attagene multiplexed transcription; actives raise or lower the signal. The essentials: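 HepG2 cells transiently transfected with multiple cis-regulated reporter transcription units; endogenous factor activity at the PBREM element measured as reporter mRNA 24 h after dosing, via RT-PCR and capillary electrophoresis of fluorescent fragments; bidirectional fitting versus DMSO.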

The target in assay [10] is Paired box protein Pax-6 (Homo sapiens) (UniProt P26367). Put plainly: ATG_Pax6_CIS: Attagene CIS-FACTORIAL HepG2 Assay for human Paired Box 6 (PAX6) (AID 2282956). Conditions: HepG2 CIS-FACTORIAL PAX6 reporter transcription, RNA readout; actives raise or lower the signal. The essentials: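 Values derive from bidirectional curve fitting of reporter mRNA signal relative to DMSO. HepG2 cells bearing transfected cis-regulated MRTUs were exposed for 24 h; transcripts were read by RT-PCR and capillary electrophoresis.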

A short description of assay [11]: ATG_PXRE_CIS: Attagene CIS-FACTORIAL HepG2 Assay for human Pregnane X Receptor Element (PXRE) (AID 2282957). The conditions noted are these: HepG2 Attagene CIS-FACTORIAL PXRE reporter, mRNA; actives raise or lower the signal. An outline of the steps: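 Read-out: fluorescence of reporter-specific RT-PCR products resolved by capillary electrophoresis, fitted bidirectionally relative to DMSO. Human HepG2 liver cells carried transfected cis-promoter reporter units and were exposed to chemicals for 24 h.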

Assay [12] in a line: ATG_RORE_CIS: Attagene CIS-FACTORIAL HepG2 Assay for human RAR-related Orphan Receptor Element (RORE) (AID 2282959). Conditions: HepG2 Attagene cis-factorial RORE reporter, mRNA; actives raise or lower the signal. An outline of the steps: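 HepG2 cells transiently transfected with multiple cis-element reporter transcription units, exposed to chemical for 24 h. Reporter mRNA quantified by RT-PCR, 6-FAM primer-extension labeling, HpaI digestion and capillary electrophoresis; bidirectional fit versus DMSO baseline.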

Assay [13] in a line: ATG_Sox_CIS: Attagene CIS-FACTORIAL HepG2 Assay for human SRY-box transcription factor (SOX) (AID 2282960). The conditions noted are these: HepG2 Attagene cis-factorial SOX reporter, mRNA; actives raise or lower the signal. An outline of the steps: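 HepG2 cells transiently transfected with cis-element-driven multiple reporter transcription units, dosed 24 h; reporter mRNA measured by RT-PCR, FAM labelling, HpaI digestion and capillary electrophoresis. Bidirectional fit versus DMSO baseline.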

The target in assay [14] is Transcription factor Sp1 (Homo sapiens) (UniProt P08047). Put plainly: ATG_Sp1_CIS: Attagene CIS-FACTORIAL HepG2 Assay for human Specificity Protein 1 (Sp1) (AID 2282961). The conditions noted are these: HepG2 Sp1 cis-reporter transcription, actives raise or lower the signal. The essentials: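 HepG2 cells transiently transfected with multiple reporter transcription units driven by cis-regulatory elements; Sp1-responsive reporter mRNA measured 24 h after dosing by RT-PCR and capillary electrophoresis fluorescence, fitted bidirectionally against DMSO baseline.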

Assay [15] is described as follows: ATG_TA_CIS: Attagene CIS-FACTORIAL HepG2 Assay for human TA Basal Promoter (AID 2282964). The conditions noted are these: HepG2 Attagene CIS-factorial TA basal promoter reporter; actives raise or lower the signal. An outline of the steps:
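Background internal-marker endpoint from a 52-component HepG2 cis-reporter panel. Cells treated 24 h; reporter transcripts quantified via RT-PCR and CE fluorescence against DMSO baseline.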

The nature of assay [16]: ATG_GRE_CIS: Attagene CIS-FACTORIAL HepG2 Assay for human Glucocorticoid Response Elements (GRE) (AID 2282947). Conditions: HepG2 GRE cis-reporter, Attagene multiplex mRNA; actives raise or lower the signal. The essentials:
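Multiplexed cis-reporter mRNA induction, HepG2, 24 h post-dose. RT-PCR, FAM-labelled, HpaI-digested amplicons by CE. Bidirectional fit vs DMSO.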

A short description of assay [17]: ATG_ISRE_CIS: Attagene CIS-FACTORIAL HepG2 Assay for human Interferon Regulatory Factor 1 (IRF1) binding to an Interferon-Stimulated Response Element (ISRE) (AID 2282948). Conditions: HepG2 ISRE cis-reporter (Attagene), mRNA transcription readout; actives raise or lower the signal. An outline of the steps:
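Signal reflects induction or loss of ISRE-linked reporter mRNA in transiently transfected HepG2 cells after a 24 h treatment, detected by fluorescent RT-PCR fragments on capillary electrophoresis and normalised to DMSO.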

Assay [18] is described as follows: ATG_PPRE_CIS: Attagene CIS-FACTORIAL HepG2 Assay for human Peroxisome Proliferator-activated Response Element (PPRE) (AID 2282958). Conditions: HepG2 PPRE cis-element reporter, Attagene transcription factor profiling; actives raise or lower the signal. The essentials:
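HepG2 cells transiently transfected with multiplexed cis-element reporter units measure endogenous transcription factor activity. After 24 h compound exposure, reporter mRNA is quantified by RT-PCR, 6-FAM labeling, HpaI digestion and capillary electrophoresis; bidirectional fits are made against DMSO baseline.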

The nature of assay [19]: ATG_SREBP_CIS: Attagene CIS-FACTORIAL HepG2 Assay for human Sterol Regulatory Element Binding (SREBP) (AID 2282962). The conditions noted are these: HepG2 Attagene cis-factorial SREBP reporter, mRNA; actives raise or lower the signal. An outline of the steps:
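Values derive from bidirectional curve fitting with DMSO as baseline. The underlying measurement is reporter mRNA from cis-element-regulated units in transiently transfected HepG2, quantified by RT-PCR and capillary electrophoresis after 24 h exposure.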

For assay [20], the target named is Signal transducer and activator of transcription 3 (Homo sapiens) (UniProt P40763). Put plainly: ATG_STAT3_CIS: Attagene CIS-FACTORIAL HepG2 Assay for human Signal Transducer and Activator of Transcription 3 (STAT3) (AID 2282963). The conditions noted are these: HepG2, Attagene cis-factorial STAT3 reporter transcription; actives raise or lower the signal. The essentials:
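Cis-factorial format: endogenous transcription factors in HepG2 drive transfected reporter units. After 24 h treatment, reporter RNA was reverse-transcribed, amplified, FAM-labelled and HpaI-digested before CE analysis; activity scored in both directions against DMSO.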

From PubChem BioAssay (EPA / NIEHS) come the findings set out here.

Usually AC50 stands for the concentration giving half of the maximal activity seen.

Active and inactive are the calls of the source. Rule for the calls: active = hit-call score of the fitted dose curve at least 0.9, where 1 is the maximum; inactive = score below 0.9.

Paired box protein Pax-6 (Homo sapiens), sequence (P26367 whole entry, looked up): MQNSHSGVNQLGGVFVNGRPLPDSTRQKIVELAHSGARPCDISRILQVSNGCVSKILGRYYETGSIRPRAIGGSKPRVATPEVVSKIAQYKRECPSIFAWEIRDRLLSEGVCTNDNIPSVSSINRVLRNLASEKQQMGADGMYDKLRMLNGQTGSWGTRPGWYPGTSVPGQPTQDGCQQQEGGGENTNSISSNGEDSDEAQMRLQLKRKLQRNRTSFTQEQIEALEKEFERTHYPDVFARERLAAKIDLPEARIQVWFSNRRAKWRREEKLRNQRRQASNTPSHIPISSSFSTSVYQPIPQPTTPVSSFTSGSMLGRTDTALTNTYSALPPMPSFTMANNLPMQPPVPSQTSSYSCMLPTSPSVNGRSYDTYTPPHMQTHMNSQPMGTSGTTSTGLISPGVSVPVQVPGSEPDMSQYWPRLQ
Transcription factor Sp1 (Homo sapiens), sequence (P08047 whole entry, looked up): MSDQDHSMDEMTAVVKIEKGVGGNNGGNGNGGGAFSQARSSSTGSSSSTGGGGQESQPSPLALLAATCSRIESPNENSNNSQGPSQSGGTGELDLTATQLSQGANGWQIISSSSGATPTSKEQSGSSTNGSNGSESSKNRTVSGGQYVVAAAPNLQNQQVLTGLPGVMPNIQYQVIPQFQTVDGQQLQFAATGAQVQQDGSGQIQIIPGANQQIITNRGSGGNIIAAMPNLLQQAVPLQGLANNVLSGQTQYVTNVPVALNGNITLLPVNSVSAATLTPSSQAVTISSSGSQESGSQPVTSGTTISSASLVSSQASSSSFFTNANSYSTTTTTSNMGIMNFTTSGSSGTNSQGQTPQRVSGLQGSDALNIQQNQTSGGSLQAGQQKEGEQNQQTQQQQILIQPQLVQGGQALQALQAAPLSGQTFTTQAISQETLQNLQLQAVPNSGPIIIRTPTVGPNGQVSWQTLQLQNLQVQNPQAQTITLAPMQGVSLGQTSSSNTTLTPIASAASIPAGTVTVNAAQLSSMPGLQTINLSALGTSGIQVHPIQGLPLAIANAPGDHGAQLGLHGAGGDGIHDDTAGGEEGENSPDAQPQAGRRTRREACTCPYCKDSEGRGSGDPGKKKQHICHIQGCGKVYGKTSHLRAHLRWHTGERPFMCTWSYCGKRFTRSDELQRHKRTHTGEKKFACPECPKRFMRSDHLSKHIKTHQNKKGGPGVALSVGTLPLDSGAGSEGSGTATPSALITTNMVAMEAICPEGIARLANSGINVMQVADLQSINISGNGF
Hepatocyte nuclear factor 6 (Homo sapiens), sequence (Q9UBC0 whole entry, looked up, the tested form may be a part): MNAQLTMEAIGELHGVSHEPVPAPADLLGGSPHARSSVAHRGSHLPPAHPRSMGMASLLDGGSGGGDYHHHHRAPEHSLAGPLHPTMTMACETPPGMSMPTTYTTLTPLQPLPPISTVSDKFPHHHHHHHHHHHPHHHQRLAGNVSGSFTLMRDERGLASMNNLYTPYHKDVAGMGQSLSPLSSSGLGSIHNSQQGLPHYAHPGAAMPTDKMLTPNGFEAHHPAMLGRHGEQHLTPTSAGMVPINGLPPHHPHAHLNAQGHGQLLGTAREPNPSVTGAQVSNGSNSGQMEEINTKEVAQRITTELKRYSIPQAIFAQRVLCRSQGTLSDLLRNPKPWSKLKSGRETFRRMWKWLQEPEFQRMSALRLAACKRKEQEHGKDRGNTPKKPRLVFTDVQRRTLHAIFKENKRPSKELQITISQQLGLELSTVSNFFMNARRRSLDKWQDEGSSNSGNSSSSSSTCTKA
Heat shock factor protein 1 (Homo sapiens), sequence (Q00613 whole entry, looked up): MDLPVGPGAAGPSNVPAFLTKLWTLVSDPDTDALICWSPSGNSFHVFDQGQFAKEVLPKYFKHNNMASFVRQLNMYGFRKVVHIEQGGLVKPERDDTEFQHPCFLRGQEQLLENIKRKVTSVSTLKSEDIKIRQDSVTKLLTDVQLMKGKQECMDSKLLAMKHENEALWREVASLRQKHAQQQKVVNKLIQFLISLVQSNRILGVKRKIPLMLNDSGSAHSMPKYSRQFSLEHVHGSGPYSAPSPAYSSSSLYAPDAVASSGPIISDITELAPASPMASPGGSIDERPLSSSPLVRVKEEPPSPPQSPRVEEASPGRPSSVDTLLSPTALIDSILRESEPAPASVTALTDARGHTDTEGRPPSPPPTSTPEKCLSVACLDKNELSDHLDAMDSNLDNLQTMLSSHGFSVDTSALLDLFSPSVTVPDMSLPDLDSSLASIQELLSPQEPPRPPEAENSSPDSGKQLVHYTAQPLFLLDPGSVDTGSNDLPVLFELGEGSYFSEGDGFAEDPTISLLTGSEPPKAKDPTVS
Hypoxia-inducible factor 1-alpha (Homo sapiens), sequence (Q16665 whole entry, looked up): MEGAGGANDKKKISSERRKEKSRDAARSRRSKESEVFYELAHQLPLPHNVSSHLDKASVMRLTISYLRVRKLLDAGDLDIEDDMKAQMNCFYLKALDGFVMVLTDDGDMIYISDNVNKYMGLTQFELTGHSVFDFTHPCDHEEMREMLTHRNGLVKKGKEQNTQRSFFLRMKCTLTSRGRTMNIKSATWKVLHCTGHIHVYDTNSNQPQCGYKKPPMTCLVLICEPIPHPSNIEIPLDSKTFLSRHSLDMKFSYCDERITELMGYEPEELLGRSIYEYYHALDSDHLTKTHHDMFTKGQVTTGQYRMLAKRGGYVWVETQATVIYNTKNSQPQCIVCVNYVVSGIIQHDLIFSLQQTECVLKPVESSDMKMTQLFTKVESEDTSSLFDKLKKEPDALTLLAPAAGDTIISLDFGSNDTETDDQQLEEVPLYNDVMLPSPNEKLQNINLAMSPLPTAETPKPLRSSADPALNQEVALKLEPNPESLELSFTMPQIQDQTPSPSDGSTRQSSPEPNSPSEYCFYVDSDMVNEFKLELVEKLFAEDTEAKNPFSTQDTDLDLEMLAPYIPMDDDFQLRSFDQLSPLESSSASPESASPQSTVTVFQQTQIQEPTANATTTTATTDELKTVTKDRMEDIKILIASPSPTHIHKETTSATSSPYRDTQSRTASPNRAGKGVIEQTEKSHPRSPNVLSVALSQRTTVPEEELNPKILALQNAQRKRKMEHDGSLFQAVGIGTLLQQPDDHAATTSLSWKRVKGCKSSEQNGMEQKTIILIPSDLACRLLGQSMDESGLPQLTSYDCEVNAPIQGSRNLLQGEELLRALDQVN
Signal transducer and activator of transcription 3 (Homo sapiens), sequence (P40763 whole entry, looked up): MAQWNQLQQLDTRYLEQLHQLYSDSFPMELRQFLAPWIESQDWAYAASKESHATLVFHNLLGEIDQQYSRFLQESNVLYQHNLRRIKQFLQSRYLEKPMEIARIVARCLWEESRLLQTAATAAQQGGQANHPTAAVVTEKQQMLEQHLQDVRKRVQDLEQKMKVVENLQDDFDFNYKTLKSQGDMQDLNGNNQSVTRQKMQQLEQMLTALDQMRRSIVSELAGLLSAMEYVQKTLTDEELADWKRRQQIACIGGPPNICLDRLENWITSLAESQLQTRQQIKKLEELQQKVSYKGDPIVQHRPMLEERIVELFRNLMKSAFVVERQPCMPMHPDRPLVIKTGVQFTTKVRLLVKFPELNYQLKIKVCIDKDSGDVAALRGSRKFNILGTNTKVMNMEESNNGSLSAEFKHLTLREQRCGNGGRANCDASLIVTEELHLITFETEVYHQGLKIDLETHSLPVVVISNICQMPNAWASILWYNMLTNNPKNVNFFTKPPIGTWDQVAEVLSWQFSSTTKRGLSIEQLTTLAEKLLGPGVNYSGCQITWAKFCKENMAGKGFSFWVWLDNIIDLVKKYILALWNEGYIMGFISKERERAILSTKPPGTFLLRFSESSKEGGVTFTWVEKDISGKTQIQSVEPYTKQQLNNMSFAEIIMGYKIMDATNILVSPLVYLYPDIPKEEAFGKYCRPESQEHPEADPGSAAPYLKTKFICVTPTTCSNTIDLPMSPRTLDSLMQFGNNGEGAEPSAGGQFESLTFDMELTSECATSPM
Bile acid receptor (Homo sapiens), sequence (Q96RI1 whole entry, looked up): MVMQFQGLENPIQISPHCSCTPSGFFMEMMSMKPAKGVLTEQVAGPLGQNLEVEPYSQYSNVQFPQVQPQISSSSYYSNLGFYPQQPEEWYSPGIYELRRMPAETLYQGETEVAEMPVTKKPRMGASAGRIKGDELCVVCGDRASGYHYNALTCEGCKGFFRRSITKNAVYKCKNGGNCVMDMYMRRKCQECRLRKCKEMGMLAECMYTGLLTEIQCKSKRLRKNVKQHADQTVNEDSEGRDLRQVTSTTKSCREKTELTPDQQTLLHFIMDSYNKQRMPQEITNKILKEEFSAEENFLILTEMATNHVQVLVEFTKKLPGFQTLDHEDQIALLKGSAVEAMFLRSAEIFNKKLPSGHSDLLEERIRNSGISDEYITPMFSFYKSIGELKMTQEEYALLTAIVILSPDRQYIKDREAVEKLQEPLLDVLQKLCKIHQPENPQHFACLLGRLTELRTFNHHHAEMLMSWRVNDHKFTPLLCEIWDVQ

As for `CCC(=O)OC(C)(C)C1CC=C(C)CC1` (centres undefined), the result in [1], in assay [2], in assay [3], in assay [4], in assay [5] and in [6] was inactive. Also, the compound was called inactive in [7], in [8], in assay [9], in [10], in [12] and in [13]. For the same compound, the compound was classed as inactive in assay [14] and in assay [15]. For the same compound, in assay [11], the AC50 was 27.4 µM (active).

As for `C1CCCNCC1`, the call in assay [1], in assay [16], in assay [17], in assay [3], in [4] and in assay [5] was inactive. Further, the compound was classed as inactive in assay [6], in [7], in [8], in assay [9], in [10] and in [18]. In addition, the compound was classed as inactive in assay [12], in assay [13], in assay [19] and in assay [15]. Also, the AC50 in assay [11] was 27.3 µM (active).

In the case of `COc1ccc(OC)cc1`, the outcome in assay [1], in assay [16], in [17], in assay [3], in [4] and in [5] was inactive. Also, the outcome in assay [6], in [7], in assay [8], in assay [9], in assay [10] and in assay [11] was inactive. Besides, the result in [18], in assay [12], in assay [13], in assay [14], in assay [19] and in [20] was inactive. Also, the compound was classed as inactive in [15].

Consider `O=C(O)CS`, for which the compound was classed as inactive in assay [1], in assay [16], in assay [17], in [3], in [4] and in [5]. In addition, the outcome in [6], in assay [7], in assay [8], in assay [10], in [11] and in [18] was inactive. The compound was called inactive in assay [12], in assay [13], in assay [14], in [19], in [20] and in assay [15].
